GAA spleen mod: inhibitors or activators of human alpha-glucosidase in spleen homogenate; human spleen homogenate, 4-MU-alpha-glucoside fluorescence; P10253; AID 2112; 0.006% of 240,000 active; Potency, µM (doses to about 79.9 µM), inactives show at the highest dose activity change, negative = inhibition, usual class: inhibitors;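 further: potency means the concentration at half of the fitted maximal effect; 0% = enzyme with vehicle and -100% = no enzyme basal signal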
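Compounds were titrated against alpha-glucosidase in spleen homogenate at pH 5.0, with 1 mM 4-methylumbelliferyl substrate for 40 min at 37 C. Reactions were quenched with pH 10 NaOH/glycine and fluorescence measured.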
N370S GC: inhibitors or activators of N370S glucocerebrosidase for Gaucher disease | 0.092% of 330,000 active | P04062 | Potency, µM (highest dose often 59.4 µM), inactives show top-dose activity change, negative = inhibition, most hits filed as inhibitors | N370S GC spleen homogenate, 4MU-glucoside fluorescence | AID 2101;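 further: potency means the concentration at half of the fitted maximal effect; 0% = full enzyme activity and -100% = no enzyme basal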
GAA inh: blocks human lysosomal alpha-glucosidase; AID 1466; purified human GAA, 4-MU-alpha-glucoside fluorescence; Potency, µM (series often up to 76.9 µM), inactives show at the top dose activity change, negative = inhibition, actives largely listed as inhibitors; P10253; 0.005% of 200,000 active;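 further: potency means the concentration at half of the fitted maximal effect; plate controls were uninhibited enzyme wells for no effect and no-enzyme background for full effect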
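Human enzyme at 4 nM with 400 uM 4-methylumbelliferyl-alpha-D-pyranoside, citrate/phosphate buffer pH 5.0, 0.005% Tween-20, 20 min at room temperature. Compounds up to 77 uM. 4-MU fluorescence (Ex 365/Em 440) read after NaOH/glycine stop; AC50 from Hill fit.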
GLA inh pH 4.5: inhibitors of human alpha-galactosidase A at pH 4.5; purified enzyme, 4-MU-alpha-Gal fluorescence, pH 4.5; activity change, negative = inhibition, % at 105 µM; 230,000 tested, under 10 active; AID 1467;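 further: 0% = full activity with enzyme and -100% = basal without enzyme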
GAA glycogen: alters human alpha-glucosidase cleavage of glycogen; Potency, µM (series often up to 76.4 µM), for inactives: at the top dose activity change, negative = inhibition, most hits filed as inhibitors; 0.38% of 300,000 active; P10253; AID 2100; recombinant GAA, glycogen substrate, Amplex Red glucose oxidase fluorescence;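 further: potency means the concentration at half of the fitted maximal effect; 0% = full enzyme reaction and -100% = no-enzyme basal signal; the screen sought inhibitors and activators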
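Recombinant human alpha-glucosidase (4 nM final) hydrolysed bovine liver glycogen (30 ug) for 40 min at 37 C in pH 5.0 citrate/phosphate with 0.01% Tween-20. Released glucose detected by glucose oxidase/Amplex Red, Ex 573/Em 610 nm. Compounds up to 77 uM; AC50 from Hill fits.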
GLA spleen mod: inhibitors or activators of human alpha-galactosidase in spleen homogenate | AID 2107 | human spleen homogenate, 4MU-alpha-Gal fluorescence, 40 min | 0.008% of 240,000 active | P06280 | Potency, µM (series often up to 80 µM), inactives show at the top dose activity change, negative = inhibition, most hits filed as inhibitors;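 further: potency means the concentration at half of the fitted maximal effect; 0% = enzyme with vehicle and -100% = no enzyme basal signal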
Target sequence (P06280 32-429 limits assumed): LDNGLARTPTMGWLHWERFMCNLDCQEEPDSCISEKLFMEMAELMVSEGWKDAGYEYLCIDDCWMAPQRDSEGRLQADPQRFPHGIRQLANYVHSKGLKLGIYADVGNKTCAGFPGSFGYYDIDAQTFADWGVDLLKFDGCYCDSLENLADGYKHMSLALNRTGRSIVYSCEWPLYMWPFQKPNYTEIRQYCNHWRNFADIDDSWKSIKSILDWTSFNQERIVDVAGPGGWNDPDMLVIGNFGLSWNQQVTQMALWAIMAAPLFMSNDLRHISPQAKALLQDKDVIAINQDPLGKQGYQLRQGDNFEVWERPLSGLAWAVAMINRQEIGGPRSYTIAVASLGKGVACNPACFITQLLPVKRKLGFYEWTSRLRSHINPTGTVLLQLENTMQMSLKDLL
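Human spleen homogenate (1 ug) as enzyme source, 4-methylumbelliferyl-alpha-D-galactopyranoside 1 mM final, citrate/phosphate pH 5.0 with 0.01% Tween-20. Compounds 40 min at 37C, NaOH/glycine stop; fluorescence Ex 365/Em 440, Hill-fit AC50.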
The depositor's hits bear a star; u = inconclusive; x = not tested or not shown; ! = a repeat was not active; [ ] = dose if it differs, or a comment. Rows were chosen to be rich in hits. Some 0.41% of all compounds tested hit in one or more screens of this group. The call rests on the fitted dose curve; in most records, active means well fitted curve in the direction sought with a large enough effect; inconclusive means small, poorly fitted or top-dose-only effect, or another doubt; inactive means no such curve, though single readings can be large; an effect the other way counts as inactive or inconclusive.

SMILES	GAA spleen mod	N370S GC	GAA inh	GLA inh pH 4.5	GAA glycogen	GLA spleen mod
O=C1Nc2ccccc2Oc2cc(Oc3ccccc3)ccc21	x	-5%	x	x	8%[76.3 µM]	x
COc1ccc(C(=O)N/N=C/c2c(CO)cnc(C)c2O)cc1	0%	-10%	-12%	-4	1%	30%
c1ccc(-c2nc3ccccn3c2NC2CCCC2)nc1	0%	-18%	-1%	-1	11µM*	9%
O=S1(=O)CC/C(=N\Nc2ccccc2)c2ccsc21	-17%	-6%	4%	3	25µM*	-9%
Cc1cc(C)c2nc(N(CCCN(C)C)C(=O)c3ccc(S(=O)(=O)N4CCCCCC4)cc3)sc2c1	x	16µM*	x	x	x	x
c1csc(-c2nc3ccccn3c2Nc2ccc3c(c2)OCCO3)c1	x	x	x	x	13µM*	x
CC(=O)/C(=N/Nc1ccccc1)N1CCOCC1	-16%	-5%	-5%	-2	10µM*	-9%
NC(=NCc1ccccc1)NC(=O)c1nc(Cl)c(N)nc1N	8.9µM*!	u	x	10	x	u
CC(=O)Nc1ccc(S(=O)(=O)Nc2ccc([N+](=O)[O-])cc2)cc1	12%	16µM*	x	-7	x	13%
CC(=O)N[C@@H](CSC(=O)[C@]1([C@@H](O)C(C)C)NC(=O)[C@H](C)[C@@H]1O)C(=O)O	5%[17.4 µM]	6%[12.8 µM]	x	-7	x	-3%[17.5 µM]
Cc1ccn2c(NC3CCCC3)c(-c3ccncc3)nc2c1	3%	-3%	-10%	3[21.1 µM]	28µM*	6%
CCCCc1cc(=O)oc2cc(OC(C)C(=O)NCCN3CCOCC3)c(Cl)cc12 (configuration not stated)	x	20µM*	x	x	x	x
CCCC[C@H](NC(=O)[C@@H]1CCCN1C(=O)[C@H]1CCCN1C(=O)[C@H](Cc1ccccc1)NC(=O)[C@@H](Cc1c[nH]c2ccccc12)NC(=O)[C@H](C)NC(=O)[C@H](CCCN=C(N)N)NC(=O)OC(C)(C)C)C(N)=O	2%	2.8µM*	x	x	x	-8%
CN1/C(=N\O)c2cccc3cccc1c23	5%	-2%	3%	3	35µM*	7%
CCc1c2c(nc3ccc4c(c13)OCCO4)-c1nc3ccccc3c(=O)n1C2	7%	9%	x	x	x	7%
COC(=O)c1[nH]c2ccccc2c1NC(=O)Oc1ccccc1	-1%	-6%	-1%[15.4 µM]	-3	-17%	0%
Cc1ccc2c(c1)C(=O)[C@@]1(O)CCN(c3ccccc3)C1=N2	-8%	-16%	x	-7	x	0%
CCOc1ccc(N(CC(=O)NCc2ccc(C)cc2)S(=O)(=O)c2c(C)[nH]c(=O)[nH]c2=O)cc1	x	u	x	x	-5%[76.3 µM]	x
COc1ccc(-c2ccccc2C2NC(C(=O)O)CCC2C)cc1 (configuration not stated)	-9%[17.4 µM]	6%[12.8 µM]	x	x	x	-5%[17.5 µM]
COC(=O)C1=C[C@@H](C(=O)OC)C2C3=C(C(=O)[C@@]2(CC(C)C)NC(=O)c2ccccc2)[C@H](C)n2c(=O)n(C)c(=O)n2[C@@H]3C1 (some centres not stated)	5%	-4%	x	x	x	-15%
Cc1cc(NC(=O)CN2CCN(c3ccc(O)cc3)CC2)no1	-10%	6%	0%	5	8.9µM*	1%
O=C1COCCN1	10%	2%	x	x	x	11%
C=CCn1c(SCC(=O)c2ccc(O)c(O)c2)nnc1-c1cccnc1	6%	-15%	x	-9	u	-3%
COc1ccc2c(c1)O[C@@H](c1ccc3c(c1)OCO3)[C@H](OC(=O)NS(=O)(=O)c1ccc(C)cc1)C2=O	6%	9%	x	0	x	-11%
COc1ccc(NCc2ccc(OC)c(Cn3ccnc3)c2)c(OC)c1	x	-3%	x	x	7µM*	x
SMILES	GAA spleen mod	N370S GC	GAA inh	GLA inh pH 4.5	GAA glycogen	GLA spleen mod
COc1ccc(/C=N/Nc2ccccn2)cc1OC	-6%	18%	x	-4	u	-7%
COc1ccc(-c2coc3ccc(OC4OC(COC(C)=O)C(OC(C)=O)C(OC(C)=O)C4OC(C)=O)cc3c2=O)cc1 (configuration not stated)	4%	-5%	x	-2	x	2%
CNC(=O)C1(C(F)(F)F)CC(CCCO)CCCO1 (configuration not stated)	7%	-1%	x	x	x	3%
CCOC(=O)C1(Cc2ccccc2C(F)(F)F)CCN(C(C)CCn2cccn2)CC1 (configuration not stated)	1%	11%	u	0	4.5µM*	3%
COC(=O)c1cc2c(s1)c1cnn(Cc3ccccc3F)c(=O)c1n2C	x	-6%	x	x	x	x
CC[C@H](C)[C@@H](NC(=O)O[C@@H]1C(=O)c2ccc(OC)cc2O[C@H]1c1ccc2c(c1)OCO2)C(=O)OC	-2%	4%	x	1	x	6%
CC(=O)Nc1ccc(Nc2nc3c(S(=O)(=O)c4cccc(Cl)c4)nnn3c3ccsc23)cc1	x	x	x	x	15%[76.3 µM]	x
CCc1ccc(NC2CC(=O)N(CCc3ccc(OC)c(OC)c3)C2=O)cc1 (configuration not stated)	-14%	20%	4%	-17	-21%	-17%
CCOc1ccc(Nc2oc(-c3ccco3)nc2C#N)cc1	-7%	-2%	-3%	-4	35µM*	-3%
CC[C@@H]1Cn2c(c3nc(-c4cc(Cl)cc(Cl)c4Cl)nc-3n(C)c2=O)N1	-12%	3%	x	-2	x	-1%
O=C(O)c1cccc(-c2ccc(/C=N/Nc3nn[nH]n3)o2)c1	-8%	-2%	-8%	-21	1.8µM*	1%
Oc1ccc(-c2nc3ccccn3c2Nc2ccc3c(c2)OCCO3)cc1	x	x	x	x	13µM*	x
CCOC(=O)C1CCCN(C(=S)Nc2ccc(Nc3ccccc3)cc2)C1 (configuration not stated)	-11%	5%	-14%	-6	40µM*	7%
CCOC(=O)c1c(C)[nH]c2c1cc(O)c1ccccc12	-1%	-7%	0%	-22	16µM*	3%
O=C(NCCCCc1ccccc1)C12CN(Cc3ccccc3)CC1C(c1cccc([N+](=O)[O-])c1)=NO2 (configuration not stated)	-8%	-7%	-2%	-12	-10%	-8%
COC(=O)[C@@]1(Cc2ccccc2)[C@H]2c3cc(C(=O)N(C)C)n(Cc4ccc(S(C)(=O)=O)cc4)c3C[C@H]2CN1C(=O)c1ccccc1	0%	1%	x	-19	x	7%
CCOC(=O)Cn1cnc2c(nnn2-c2ccc(F)cc2)c1=O	x	-2%	x	x	50µM*	x
CCOC(=O)C1CCCN(S(=O)(=O)c2ccc3c(c2)CCN3C(=O)CC)C1 (configuration not stated)	x	x	x	x	-2%[76.3 µM]	x
Cc1cccc(N2CCN(c3nc4nonc4nc3N3CCSCC3)CC2)n1	5%	-27%	11%	-3	10µM*	4%
CC1CCN(S(=O)(=O)c2ccc3ncn(CC(=O)Nc4ccccc4C(F)(F)F)c(=O)c3c2)CC1	x	x	x	x	-6%[76.3 µM]	x
Cc1ccc(/C=C2/CNC/C(=C\c3ccc(C)cc3)C2=O)cc1	4%	-4%	x	x	x	6%

Compound activity deposited in PubChem BioAssay by National Center for Advancing Translational Sciences (NCATS).
